Here are results for 11 substances from ChEMBL document CHEMBL1201862, “PubChem BioAssay data set” (2004).

Out of some 55,000 sequences screened, about 4,100 (7.5%) were called active. Cut-off read from the data, not from the text of the source: active = GI50 up to about 1.1 µM and inactive = higher. Only a sample is shown. Potency and affinity values are given separately.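 Dose response: 5 concentrations. Exposure: 48 h. Format: 96-well plates. Endpoint: linear interpolation; highest concentration if not reached. GI50 is the concentration that inhibits growth by half.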

This assay deals with SF-539. Description: NCI tumour cell line growth inhibition, 48 h.
In the case of “[Bis(aminomethyl)tetramethylenesilane]dichloropaltinum(II), CHEMBL2146205”, the GI50 amounted to 20.5 µM.
Under “[Bis(aminomethyl)diethylsilane]tetrachloroplatinum(IV), CHEMBL2146203” stands 2.49 µM; under “[Bis(aminomethyl)pentamethylenesilane]tetrachloropaltinum(IV), CHEMBL2146204”, 0.558 µM; under “[Bis(aminomethyl)tetramethylenesilane]tetrachloropaltinum(IV), CHEMBL2146189”, 2.18 µM.
In turn, “[Bis(aminomethyl)dimethylsilane]dichloroplatinum (II), CHEMBL2146201” returned a GI50 of 23.4 µM.
In turn, “cis-Bis[[(trimethylsilyl)methyl]amino]tetrachloroplatinum(IV), CHEMBL2146191” showed a GI50 of 4.24 µM.
In turn, “[Bis(aminomethyl)dimethylsilane]tetrachloroplatinum(IV), CHEMBL2146190” had a GI50 of 4.99 µM.
The result for “[Bis(aminomethyl)pentamethylenesilane]dichloropaltinum(II), CHEMBL2146202” reads 1.48 µM; that for “mu-(1,7-nanodiamine-N,N')bis-(cis-aminedichloroplatimum (II)), CHEMBL2146215”, 27.4 µM.
Under CISPLATIN, CHEMBL11359 stands 1.66 µM.
The result for “[Bis(aminomethyl)ethylmethylsilane]tetrachloroplatinum(IV), CHEMBL2146192” reads 3.05 µM.
